Screens as filed in PubChem.
Most compounds without a hit are left out; they make up all but 11% or so of the library.
NIH3T3 tox = cytotoxic compounds in NIH 3T3 cells; NIH 3T3 viability, CellTiter-Glo ATP luminescence, 48-72 h; Potency, µM (top dose mostly 96.7 µM), for inactives: at the top dose activity change, negative = cytotoxicity, most hits filed as inhibitors; 94,000 tested, 4.3% active; AID 1345082; note: nearly all actives have a fitted effect of over 55% in size
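First NIH 3T3 cells are plated at 400 cells/well; next compound is pinned in; then plates incubate 48 or 72 hr at 37 °C; finally CellTiter-Glo is added and luminescence read after 10 min.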
FLuc inh = blocks purified firefly luciferase enzyme activity; P08659; purified P. pyralis luciferase, luminescence, biochemical; Potency, µM (top dose mostly 115 µM), hits mostly inhibitors; 76,000 tested, 2.5% active; note: nearly all actives have a fitted effect of over 65% in size
Target sequence (P08659 whole entry, looked up): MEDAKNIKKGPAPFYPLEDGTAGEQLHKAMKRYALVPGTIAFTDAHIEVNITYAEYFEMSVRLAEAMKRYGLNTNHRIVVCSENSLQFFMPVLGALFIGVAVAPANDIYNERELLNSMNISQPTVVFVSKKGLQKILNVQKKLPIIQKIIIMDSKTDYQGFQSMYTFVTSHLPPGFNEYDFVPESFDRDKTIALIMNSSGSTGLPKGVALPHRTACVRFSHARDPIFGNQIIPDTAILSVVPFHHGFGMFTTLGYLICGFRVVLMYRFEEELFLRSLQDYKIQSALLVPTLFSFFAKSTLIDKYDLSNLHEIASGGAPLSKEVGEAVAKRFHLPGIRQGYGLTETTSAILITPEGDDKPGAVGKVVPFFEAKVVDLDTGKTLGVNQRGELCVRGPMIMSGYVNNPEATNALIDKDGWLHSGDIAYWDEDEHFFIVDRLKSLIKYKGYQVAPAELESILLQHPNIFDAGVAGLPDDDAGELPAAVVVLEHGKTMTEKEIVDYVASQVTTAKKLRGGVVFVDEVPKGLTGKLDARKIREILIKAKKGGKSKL
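Cell-free enzyme assay, 10nM P. pyralis luciferase, luciferin and ATP each at 10uM. Inhibition profiled over a 6-point titration, read as luminescence.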
HEK cytotox = HEK 293 cell cytotoxicity; HEK 293 viability, ATP luminescence (CellTiter-Glo), 48-72 h; Potency, µM (doses to about 115 µM), inactives show at the highest dose activity change, negative = cytotoxicity, hits mostly inhibitors; 94,000 tested, 6.6% active; note: nearly all actives have a fitted effect of over 60% in size
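ATP-coupled CellTiter-Glo luminescence served as viability read-out, recorded 10 min after reagent addition at room temperature. HEK 293 cells, 250 cells/well, had been incubated with pintool-transferred compound for 48 or 72 hr at 37 degree Celsius.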
hNpr1 antagonist = human Npr1 receptor antagonism; P16066; HEK293 hNpr1 GloSensor cGMP, ANP-stimulated luminescence; Potency, µM (highest dose often 46.3 µM), for inactives: at the highest dose activity change, negative = inhibition, usual class: inhibitors; 76,000 tested, 1.6% active; calls by dose curve; note: nearly all actives have a fitted effect of over 60% in size
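HEK293 cells stably expressing human Npr1 and cGMP GloSensor pGS-40F, loaded 2 h with 2% GloSensor reagent, given compound 30 min at room temperature. Luminescence read before and 20 min after 0.1 nM hNppA.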
* = called active by the depositor; i = inactive; ? = inconclusive; . = not tested or not shown; ! = not confirmed by another sample; [ ] = dose if it differs, or a comment. Unless noted, calls come from the whole dose curve; as a rule, active = well fitted curve in the direction sought with a large enough effect; inconclusive = small, poorly fitted or top-dose-only effect, or another doubt; inactive = no such curve, though single readings can be large; an effect the other way counts as inactive or inconclusive. % is set by controls: 0 for no effect and ±100 for the full control effect; potency is the fitted concentration of half-maximal effect.

SMILES	NIH3T3 tox	FLuc inh	HEK cytotox	hNpr1 antagonist
Cc1ccc(C(=O)N2CCN(C(=O)c3nnn4c3COC(c3ccc(Cl)cc3)C4)CC2)cc1F (centres undefined)	-11.8%	i	-15.9%	-1.2%
CNC(C)c1ccc(Oc2ccccc2)cc1 (centres undefined)	79.4µM*	.	100µM*	.
O=C(C1CCCC1)N1CC2(CCN(Cc3cccnc3)C2)Cc2ccccc21 (centres undefined)	?	.	44.7µM*	.
O=C(c1cc(F)ccc1F)N1CCN(C(=O)c2nnn3c2COC(c2ccc(Cl)cc2)C3)CC1 (centres undefined)	-24.9%	i	35.5µM*	?
CC1CNC(Cc2ccccc2)CN1C(=O)OC(C)(C)C (centres undefined)	-7.3%[138 µM]	.	-18.8%[172 µM]	.
C[C@H]1CCCN1C(=O)c1nnc(COc2ccc(C#N)cc2)n1-c1cccnc1	39.8µM*	i	?	-4.4%[70.6 µM]
Cc1cc(C)c(CNC(=O)c2cc(-c3ccccc3C)cc3c2OCCN3C(C)C)c(=O)[nH]1	?	i	?	-0.4%
COCC(=O)Nc1cc(C2CC2)nn1C	-20.2%[174 µM]	.	-12.2%[230 µM]	.
COCCCNC(=O)c1ccc2nc(-c3cccnc3Cl)oc2c1	-14.7%[138 µM]	.	-2.2%[172 µM]	.
O=C1[C@H]2CN(Cc3ccc(C(F)(F)F)cc3)C[C@H]2C(=O)N1CCc1ccccc1	22.4µM*	i	35.5µM*	-28.9%
COc1ccc(NC(=O)c2ccc(CN3C(=O)NC4(CCOCC4)C3=O)cc2)cc1	-9.1%	28.2µM*	-23.8%	-24.3%
CCCN1CCCC12Cc1ccccc1CN(C(=O)C(C)C)C2 (centres undefined)	?	.	89.1µM*	.
Cc1noc(C)c1-c1cc(-c2ccccc2O)cn2cncc12	25.1µM*	i	50.1µM*	-20.1%[70.6 µM]
Cc1ccc(C)c(S(=O)(=O)N2c3ccccc3CC2c2nc(C(C)C)no2)c1 (centres undefined)	?	.	14.1µM*	.
O=C(Nc1ccccc1)N1CCC(CCc2nc(C3CCOCC3)no2)CC1	?	.	39.8µM*	.
Fc1ccc(CN2CCOC[C@H]2c2ncc(-c3ccc(Cl)s3)[nH]2)cc1	?	i	79.4µM*	?
Cc1ccc(O)c(CN2CCCC(c3nc(CC(C)C)no3)C2)c1 (centres undefined)	?	i	?	-4.3%
CN(C)C[C@@H]1CN(c2ncccn2)C[C@H]1NC(=O)CCCc1ccccc1	-8.1%	i	-8.7%	0.7%
COc1cccc(CN2CC(Oc3ccccc3C(=O)NCc3ccccc3)C2)c1	35.5µM*	i	39.8µM*	-19.2%
O=C(O)CCn1ncc2cc(OC3CCN(C(=O)OCc4ccccc4)CC3)ccc21	?	?	-18.6%[172 µM]	-3.3%[70.6 µM]
CC(C)(C)CN1CCOC[C@H]1c1ncc(-c2ccc(F)cc2F)[nH]1	?	i	?	-5.3%[70.6 µM]
CC(C)NC(=O)c1cc(-c2ccc(F)cc2)nc2c1cnn2C	?	.	79.4µM*	.
CC(C)c1ccc(CNC(=O)c2cc3n(n2)CC(c2ccc(Cl)cc2)OC3)cc1 (centres undefined)	28.2µM*	i	31.6µM*	-26.8%
Cc1ccc(C(=O)NCCn2ccn3nc(-c4ccc(C)c(C)c4)cc3c2=O)cc1	-9.1%	i	-2.3%	-0.4%
O=C1NCc2ccccc2CC12CCCCN2Cc1ccsc1 (centres undefined)	-8.1%	.	-29.8%	.
SMILES	NIH3T3 tox	FLuc inh	HEK cytotox	hNpr1 antagonist
O=C(Nc1ccc(F)cc1)c1ccc2nc(-c3ccncc3)oc2c1	-22.3%[138 µM]	.	-34.3%[172 µM]	.
Cc1cc(-c2nccc3c(=O)cc(N4CCOCC4)oc23)ccn1	31.6µM*	i	-21.4%[172 µM]	4.6%[70.6 µM]
CCCN1CCC2(CCN(C(=O)c3ccc(OC)cc3)CC2)Oc2ccccc21	?	i	44.7µM*	0.0%
Cc1nn2c(c1-c1ccccc1OCc1ccccc1)N(Cc1cccnc1)CCC2	?	i	63.1µM*	-20.0%[70.6 µM]
COc1cccc(CN2CCCC(NC(=O)c3cn4ccsc4n3)C2)c1 (centres undefined)	-15.1%	i	?	0.5%
COc1ccc(-c2noc(Nc3ccc4c(c3)OCO4)n2)cc1	-22.2%	?	?	-22.2%
COCCn1nnnc1C1CC2(CCOCC2)C(=O)N1Cc1ccc(C(F)(F)F)cc1 (centres undefined)	-15.5%	.	-22.4%	.
CN(Cc1ccccc1)Cc1cccc(C(F)(F)F)c1	-7.6%[138 µM]	.	-5.5%[172 µM]	.
c1cncc(-c2ccnc(NCC(c3cccnc3)N3CCCCC3)n2)c1 (centres undefined)	-17.1%	i	i	-1.2%
COCCNC(=O)CCCN1C(=O)COc2ccc(C(=O)COc3ccc(F)c(Cl)c3)cc21	?	i	?	-2.7%
Cc1nc(C2CC(O)C2)cc(N2CCN(c3cnn(C)c(=O)c3)CC2)n1 (centres undefined)	-0.8%	i	i	1.7%
O=C(Cc1ccsc1)N1CCCN(c2cc(-c3ccc(Cl)cc3)[nH]n2)CC1	?	i	?	?
COCCN(Cc1nccs1)C(=O)c1cnc(-c2ccccn2)[nH]c1=O	?	i	39.8µM*	2.8%
Cn1nc(C2CC2)cc1N[S+](=O)([O-])c1ccccc1	-14.8%[138 µM]	.	2.2%[172 µM]	.
O=[S+]([O-])(NC1CCN(Cc2cccc(-c3ccc(F)c(F)c3)c2)CC1)c1cccs1	?	.	35.5µM*	.
COc1ccc(Nc2ccnc(N3CCN(C(=O)C4CCCC4)CC3)n2)cc1	?	.	28.2µM*	.
COc1ccccc1CNC(=O)C1CN(C)C(=O)N1 (centres undefined)	-12.1%[138 µM]	.	i	.
Cc1nc(-c2ccccc2)n(Cc2ccc(F)cc2Cl)c(=O)c1CCO	44.7µM*	i	28.2µM*	-21.3%
COc1ccc2[nH]c3c(c2c1)CCN(C)C31CCN(C(=O)c2ccccc2)CC1	?	i	?	9.4%
COc1ccc(Nc2ccnc(N3CCN([S+](=O)([O-])c4ccc(C)cc4)CC3)n2)cc1	?	.	-27.9%	.
CN(Cc1ccc(-c2ccccc2)cc1)C(=O)C(C)(C)C	?	35.5µM*	63.1µM*	-4.5%[70.6 µM]
COC(=O)[C@H](Cc1ccccc1)NC1CCN(c2cccc(NC(=O)CC3CCCC3)c2)CC1	?	i	39.8µM*	?
c1ccc(CCCN2CC[C@H](c3nc4ccccc4s3)C2)cc1	89.1µM*	?	100µM*	-19.5%[70.6 µM]
NC(=O)[C@H](CC1CCCCC1)NC(=O)[C@@H]1CN(S(=O)(=O)c2ccccc2)CCN1C(=O)c1cccs1	25.1µM*	i	-3.6%	-5.5%
CCc1cccc2c(C(CC(=O)NCCc3ccccc3)c3cccc4c3OCO4)c[nH]c12 (centres undefined)	17.8µM*	?	17.8µM*	-19.7%
COc1ccccc1-c1ccc(C(=O)N2CCC(C(=O)NCc3cccc(Cl)c3)CC2)cc1	?	.	20µM*	.
CSc1ccc(NC(=O)c2cc3c(N4CCSCC4)nc(C)cn3n2)cc1	?	i	?	-17.2%
